# In PubChem BioAssay AID651800 (The Scripps Research Institute Molecular Screening Center, 2012):
# Hit rate of the full screen: of about 360,000 compounds, about 1,300 (0.36%) were called active. For the sample, actives were picked, then their nearest neighbours and some compounds at random. Unmarked numbers belong to inactive results. No stated cut-off is given here; in the data, active means inhibition above about 19%; inactive means the rest.
# Test system: T-cell receptor (TCR)
# Assay: inhibitors of human TCR-CD3 interaction, primary screen, biochemical, fluorescence, TAMRA-labeled TCR probe (AID 651800);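 further: recombinant mutant TCR 2C K166C tagged with TAMRA read by polarization; 0% = receptor in buffer alone and 100% = receptor with positive control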
# Conditions: at 9.4 µM, hits give high values
row,SMILES,inhibition
1,C=CCN=C1NC(c2cccc(C(F)(F)F)c2)C(C(=O)OC)=C(C)N1C (stereo not drawn),-6.24%
2,CC(C)(C)C(c1nc2ccccc2[nH]1)n1c(Cc2csc3ccccc23)nc2ccccc21 (stereo not drawn),5.18%
3,Nc1nc2c(ncn2[C@@H]2O[C@H](C(=O)N[C@H](Cc3ccccc3)C(=O)NCC3CCCCC3)[C@@H](O)[C@H]2O)c(=O)[nH]1,-5.72%
4,O=C(NNC(=O)c1cc(S(=O)(=O)N2CCCCC2)ccc1Cl)c1ccccc1O,16.6%
5,COc1ccccc1C(=O)N1O[C@]23C=C[C@]14C[C@@H](O)CC[C@]4(C)C2CC[C@]1(C)[C@@H]([C@H](C)/C=C/[C@H](C)C(C)C)CC[C@H]13 (stereo partly drawn),-1.2%
6,COCc1cc(N2CCN(C(=O)OC(C)(C)C)C[C@@H]2C)ccc1N1CCN(Cc2ccccc2)[C@H](C)C1,-5.69%
7,CN(C)C(=O)c1cccn(Cc2cccc(C(F)(F)F)c2)c1=O,4.33%
8,Cc1ccc(O)c(/C=N/NC(=O)COc2ccc3c(C)cc(=O)oc3c2)c1,35% (active)
9,CCOc1c(OC)cccc1C(=O)NCC1(c2ccccc2)CCCC1,-3.45%
10,CCCCNC(=S)NNC(=O)c1cc(C)on1,11.9%
11,Cc1ccc(CCC(=O)Nc2ncc(Cc3cc(Cl)ccc3Cl)s2)o1,-1.49%
12,Cc1ccc(CNC(=O)Cc2cn(C)c3ccccc23)cc1,6.02%
13,COC(=O)C1=C(C)N(Cc2ccccc2C(F)(F)F)C(=NCc2ccc(C(F)(F)F)cc2)NC1c1ccc(F)cc1 (stereo not drawn),10.2%
14,O=[N+]([O-])c1cc(Cl)cc(/C=N/NC(=S)Nc2cc(S(=O)(=O)N3CCOCC3)ccc2Cl)c1O,41.3% (active)
15,CNC(=S)NNC(=O)c1ccc(N(C)C)cc1,5.64%
16,COc1ccccc1C(=O)NCC(=O)OCC(=O)NNC(=O)c1ccc(Br)cc1,7.36%
17,C#CCOCCOCCOCCNc1nc(N2CCN(C(=O)C([C@@H](C)CC)n3cc(C(N)COC(=O)C(F)(F)F)nn3)CC2)nc(N2CCN(C(=O)[C@H](Cc3ccc(O)cc3)n3cc(C(N)[C@H](C)CC)nn3)CC2)n1 (stereo partly drawn),1.55%
18,O=c1ccc2c(-c3ccccc3S(=O)(=O)O)c3ccc(O)c(O)c3oc-2c1O,33.4% (active)
19,COc1ccccc1N(CC(=O)N1CCCCC1)S(=O)(=O)c1ccccc1,3.6%
20,O=C(Nc1cccc2ccccc12)NC1CC1,10.8%
21,COc1ccc(-c2c(-c3cc(OC)cc(OC)c3)n(C)c3ccc(-c4ccn[nH]4)cc23)cc1,23.9% (active)
22,CN1C(=O)C(Br)(Br)CC1c1cccnc1 (stereo not drawn),-8.3%
23,Cc1ccc(C)c(NC(=O)CN(C)C(=O)COc2ccc3ccccc3c2)c1,-2.17%
24,COC(=O)[C@]12C[C@H](CC(=O)NCc3ccc(OC)c(OC)c3)C(=O)N(Cc3ccccc3)C1=C[C@H](C(C)C)O[C@@H]2C1CC1,1.22%
25,Cc1ccc(-c2nn(-c3ccccc3)cc2C(=O)Nc2cccc(S(=O)(=O)N3CCOCC3)c2)cc1,2.85%
26,CC1=CC(C)(C)NC(=S)N1NC(=O)c1ccccc1Cl,-4.79%
27,C[C@@H]1ON(C)[C@H]2C[C@H]3c4cc(N5CCOCC5)ccc4CCN3C[C@@H]12,7.02%
28,O=C1Nc2ccccc2C1=NN=Cc1ccco1,4.85%
